This passage reports fluorescence inhibition and growth inhibition results from PubChem BioAssay AID1159583 (ICCB-Longwood Screening Facility, Harvard Medical School, 2016).

“And” between values parts separate entries of the source, which are not always exact repeats. Equal entries are not always repeated. The campaign covered roughly 300,000 compounds. About 310 (0.1%) were called active. The sample holds actives, similar compounds and a random draw of the others, so the mix is not that of the screen. Rule as the data show it: active = fluorescence inhibition mostly above about 23% (no sharp cut-off); inactive = mostly below about 17%.

The test in a line: hypoxia reporter signal reduction in M. tuberculosis – fluorescence, absorbance growth readout, primary screen (AID 1159583). The conditions noted are these: M. tuberculosis hypoxia-regulated fluorescent reporter, stronger effect = higher value, concentration not given here; growth inhibition: measured here: M. tuberculosis growth (absorbance).
On to `COc1ccc2c(Cl)c(C(=O)NN=Cc3c(C)[nH]c4ccccc34)sc2c1`, for which the fluorescence inhibition is 12.9% (inactive) and the growth inhibition worked out at -1.23%.
On to `CC(C)C(NC(=O)c1ccccc1)C(=O)OCC(=O)N1CCCc2ccccc21` (stereo unspecified), for which the fluorescence inhibition is 6.63% (inactive) and the growth inhibition was determined as 6.94%.
For `Cc1ccc(-c2c(C(=O)NN=Cc3ccc(C)o3)nnn2-c2nonc2N)cc1`, in that order: 3.86% (inactive) and 8.97%.
For `Nc1cnnc(NN=Cc2ccccc2)c1Cl`, in that order: 7.6% (inactive) and 4.96%.
For `O=C(NN=Cc1ccc2nccnc2c1)c1ccc(Br)cc1`, in that order: -2.27% (inactive) and -1.22%.
Regarding `CCN(CC)CCOc1ccc2c(c1)C(=NNC(=O)c1ccccn1)c1cc(OCCN(CC)CC)ccc1-2`, the fluorescence inhibition is 46.2% (active) and the growth inhibition came out at 20.2%.
The matching figures for `O=C(CCCCCCCCC(=O)NN=Cc1ccco1)NN=Cc1ccco1`: -1.23% (inactive) and 5.53%.
As to `COc1ccc(N(CC(=O)NN=C(C)c2cccs2)S(=O)(=O)c2ccccc2)cc1Cl`, the fluorescence inhibition is -6% (inactive) and the growth inhibition is -2.78%.
The matching figures for `CN(C)c1ccc(C=NNC(=O)c2nonc2N)cc1[N+](=O)[O-]`: 2.61% (inactive) and -5.42%.
With `O=C(NN=Cc1ccccn1)c1cc(-c2ccccc2Cl)n[nH]1`, the fluorescence inhibition was 10.9% (inactive) and the growth inhibition stood at 11.2%.
Take `CCOc1c2ccc(C(=O)NC(C)C3CCCCC3)cc2nn1CCOC` (stereo unspecified): the fluorescence inhibition is 1.7% (inactive) and the growth inhibition came to 7.24%.
Take `COc1ccc(C2C=CCN(S(C)(=O)=O)C(C)C(=O)N2Cc2ccc(F)cc2)cc1` (stereo unspecified): the fluorescence inhibition is 18% (inactive) and the growth inhibition was 13.9%.
The matching figures for `NC(Cc1cccc2ccccc12)=NOC(=O)Cc1cccs1`: 2.6% (inactive) and 4.27%.
As for `COC(=O)C1=C(c2ccc(OC(F)(F)F)cc2)CC2CCC1N2C(=O)NCCOc1ccc(OC)cc1` (stereo unspecified), the fluorescence inhibition is 0.962% (inactive) and the growth inhibition stood at 6.26%.
The matching figures for `Cc1cc(SCC(=O)NN=Cc2ccccc2C(=O)O)c(C)cc1Br`: 0.764% (inactive) and -1.84%.
For `Cc1ccccc1CN1C(=O)C(C)SC1=NN=Cc1ccco1` (stereo unspecified), in that order: 7.25% (inactive) and 1.63%.
For `COc1cccc(C=NNc2ncnc3c2ncn3Cc2ccccc2)c1O`, in that order: 7.12% (inactive) and 2.3%.
Regarding `CN1CC2C3C(=O)N(C)C(=O)C3[C@](C)(C1=O)N2C(=O)c1ccc(Cl)c(Cl)c1` (stereo partly specified), the fluorescence inhibition was 18.2% (inactive) and the growth inhibition was found to be 5.39%.
For `Cc1cc(C=NNC(N)=S)c(C)n1-c1ccc(Cl)cc1`, the fluorescence inhibition came out at 79.4%.
In the case of `CCOC(=O)c1cc(C)sc1N=CC1C(=O)CC(C)(C)CC1=O`, the fluorescence inhibition is 5.08% (inactive) and the growth inhibition was 4.24%.
For `CC(=NNC(=S)NC1CCCCC1)c1ccc(OC(F)F)cc1OC(F)F`, in that order: 2.47% (inactive) and 1.1%.
With `C/C(C=NNC(=O)c1ccncc1)=C\c1ccccc1`, the fluorescence inhibition was 16.5% (inactive) and the growth inhibition is 7.43%.
Regarding `COc1cc(C=NNC(=O)Cc2c[nH]c3ccccc23)cc(OC)c1OC`, the fluorescence inhibition is 1.09% (inactive) and the growth inhibition is 3.89%.
As to `CC(=NNC(=O)C(=O)Nc1ccc(C)c(Cl)c1)c1ccncc1`, the fluorescence inhibition is 9.7% (inactive) and the growth inhibition is 2.87%.
In the case of `O=[N+]([O-])c1ccccc1NN=Cc1cccc(O)c1O`, the fluorescence inhibition was 9.33% (inactive) and the growth inhibition was 0.684%.
For `CCOc1ccc2c(c1)C(c1ccc(C)cc1)=NNC(c1ccc(C)cc1)=N2`, in that order: 21.9% (inactive) and 10.8%.
In the case of `CC(=NNc1nc(C)cc(-c2ccccc2)n1)c1ccc(C)o1`, the fluorescence inhibition is 5.64% (inactive) and the growth inhibition is 13.1%.
For `C[C@@]12C(=O)N(Cc3ccco3)CC(=O)N1C1c3cc(Cl)ccc3OCC1C2c1ccccc1` (stereo partly specified), in that order: -6.06% (inactive) and 1.32%.
The matching figures for `CCOc1cc(C=NNC(=O)CSc2nnc(C)s2)ccc1OCc1ccccc1Cl`: -1.48% (inactive) and -4.08%.
As for `Oc1ccccc1C=NNc1cccc2cccnc12`, the fluorescence inhibition is 2.03% (inactive) and the growth inhibition stood at 5%.
The matching figures for `CN1CCSC1=CC=C1C(=O)N(C)C(=S)N1C`: 41.3% (active) and 10.5%.
For the compound `Cc1ccccc1C1=N/C(=C/c2cccnc2)C(=O)O1`, the fluorescence inhibition was -4.88% (inactive) and the growth inhibition was 6.23%.
For `COC(=O)c1ccc(C=NN2C(C)CCCC2C)cc1` (stereo unspecified), in that order: 12.1% (inactive) and 0.227%.
For `CCCCN=C1NC(=Cc2ccco2)C(=O)N1c1ccccc1`, in that order: 8.24% (inactive) and 10.9%.
For `O=C1CCCC1=c1sc(=Cc2cccnc2)c(=O)n1-c1ccccc1`, in that order: 9.8% (inactive) and 5.53%.
As for `CCCCNC(=O)CN1C(=O)NC(Cc2ccccc2)(Cc2ccccc2)C1=O`, the fluorescence inhibition was 3.73% (inactive) and the growth inhibition amounted to 16.6%.
In the case of `NC(=NOC(=O)c1ccc2c(c1)OCO2)c1ccc([N+](=O)[O-])cc1`, the fluorescence inhibition was 3.03% (inactive) and the growth inhibition was determined as 4.61%.
As to `CC(=NNC(=O)c1c(C)nc2ccccn12)c1ccc(C(C)(C)C)cc1`, the fluorescence inhibition was -2.47% (inactive) and the growth inhibition was determined as 18.1%.
For `COCCCNC(=S)NN=Cc1ccc(N(C)C)cc1`, the fluorescence inhibition is 11.6% (inactive) and the growth inhibition was 2.41%.
For `O=C(O)c1cc(C(=O)O)cc(-c2ccc(C=c3sc4nc5ccccc5n4c3=O)o2)c1`, in that order: 9.74% (inactive) and 9.98%.
`CC(CC(O)(C=NO)c1ccccc1)=NO` (stereo unspecified): the fluorescence inhibition was 10% (inactive) and the growth inhibition was determined as 6.39%.
The matching figures for `COc1ccc(C(N)=NOC(=O)c2cccc([N+](=O)[O-])c2)cc1`: 2.69% (inactive) and 7.49%.
As for `O=C(CC(=O)NC1CCCCC1)NN=Cc1ccccc1Cl`, the fluorescence inhibition was 2.92% (inactive) and the growth inhibition came to 1.5%.
Take `CC(CC(=O)Nc1ccc(Cl)cc1Cl)=NNC(=O)C(=O)N1CCCC1`: the fluorescence inhibition was 11% (inactive) and the growth inhibition came to 5.91%.
Regarding `COC(=O)CSc1nc2ccccc2c(=O)n1Cc1ccccc1`, the fluorescence inhibition was 5.85% (inactive) and the growth inhibition was 20.4%.
The matching figures for `CN1C(=O)C(=NOC(=O)c2ccccc2Cl)c2ccccc21`: 12.3% (inactive) and 3.63%.
For `CCOC(=O)NN=CC=Cc1ccco1`, in that order: 5.07% (inactive) and 6.05%.
The matching figures for `Oc1ccc(C=NNC(=S)Nc2cccnc2)c(O)c1O`: 19% (inactive) and 3.53%.
Turning to `COc1ccc2ccccc2c1C=NNC(=O)c1cccc(Br)c1`, the fluorescence inhibition is 6.25% (inactive) and the growth inhibition is 6.52%.
For `CCOC(=O)C1C2COc3ccccc3C2N2C(=O)N(c3cccc(F)c3)C(=O)[C@@]12C` (stereo partly specified), in that order: -2.44% (inactive) and 3.57%.
For `O=C1CSC(=S)N1N=Cc1ccc(C(F)(F)F)cc1`, in that order: 17.6% (inactive) and 14.7%.
For the compound `O=C1NC(Cc2ccccc2)C(=O)N2C1C[C@]1(Br)c3ccccc3N(S(=O)(=O)c3ccccc3)C21` (stereo partly specified), the fluorescence inhibition was 4.31% (inactive) and 12.8% (inactive); the growth inhibition was 6.26% and 10.9%.
`CC(C)c1ccc(NC(=O)NC2CCCCC2)cc1`: the fluorescence inhibition was 20.8% (active) and the growth inhibition is 53%.
The matching figures for `COc1ccc(C=NNc2nc(=O)[nH]nc2C)cc1[N+](=O)[O-]`: 5.04% (inactive) and 5.94%.
For `COc1ccc(C(=O)NN=C(c2ccccc2)c2ccccn2)cc1`, in that order: -1.57% (inactive) and 6.08%.
For `O=C(O)c1cccc2c1-c1ccccc1C2=NNc1ccccc1`, in that order: 1.02% (inactive) and -10.1%.
Take `COC(=O)C1C[C@@]2(Br)c3ccccc3N(S(=O)(=O)c3ccccc3)C2N1C(=O)OC` (stereo partly specified): the fluorescence inhibition is -0.203% (inactive) and the growth inhibition came to -1.54%.
In the case of `CC(=NNC(=O)OC(C)(C)C)c1ccc(-n2ccnc2)cc1`, the fluorescence inhibition was 11.1% (inactive) and the growth inhibition turned out to be 15.9%.
As to `O=C(NN=Cc1cccc2nccnc12)c1ccncc1`, the fluorescence inhibition is 93.3%.
As to `CC(=NNC(=O)c1ccc(CSc2nncn2C)cc1)c1ccc(Cl)cc1`, the fluorescence inhibition is -0.114% (inactive) and the growth inhibition was determined as 4.72%.
`CC(=NNC(=S)Nc1ccccc1)c1ccc2c(c1)OCO2`: the fluorescence inhibition was 4.36% (inactive) and the growth inhibition stood at -7.15%.
The matching figures for `N#CC(=NNc1cccc(F)c1)C(=O)C1CC1`: 0.893% (inactive) and -0.741%.
For the compound `CC(=NNC(=O)c1cc2ccccc2cc1O)c1ccc2c(c1)OCO2`, the fluorescence inhibition is -11.6% (inactive) and the growth inhibition is 0.0347%.
For `COc1ccc(C2OCC3OC(O)C(NC(C)=O)C(O)C3O2)cc1` (stereo unspecified), the fluorescence inhibition was 4.65% (inactive) and the growth inhibition was 11.9%.
`Cc1cc(C=NO)c(C)n1-c1ccccc1`: the fluorescence inhibition was 10.5% (inactive) and the growth inhibition turned out to be 1.78%.
As for `O=C(CCCC(=O)NN=Cc1ccccc1C(=O)O)NN=Cc1ccccc1C(=O)O`, the fluorescence inhibition is 3.15% (inactive) and the growth inhibition was 3.53%.
The matching figures for `Cc1ccc(F)c(C2C3C=CCC[C@@]3(C)C(=O)N2Cc2ccccc2)c1` (stereo partly specified): 0.237% (inactive) and 4.91%.
For `O=C(NN=CC1CC2CCC1C2)C1CC1` (stereo unspecified), the fluorescence inhibition was -1.06% (inactive) and the growth inhibition turned out to be -3.88%.
With `O=[N+]([O-])c1ccc(Cl)cc1NN=Cc1ccncc1`, the fluorescence inhibition is 6.88% (inactive) and the growth inhibition was determined as -1.48%.
As for `COc1cccc(CNC(=O)CN2C(=O)NC(Cc3ccccc3)(c3ccccc3)C2=O)c1` (stereo unspecified), the fluorescence inhibition is 26.4% (active) and the growth inhibition was determined as 52.7%.
For `O=C1N=C(N2CCOCC2)S/C1=C\C=C/c1ccccc1`, in that order: 16.7% (inactive) and 6.03%.
For `CCCN(CCC)Cc1c(C(=O)NN=Cc2c[nH]c3ccccc23)nnn1-c1nonc1N`, in that order: -3.6% (inactive) and 2.65%.
The matching figures for `CC(NCCN1CCOCC1)=C(C#N)C(N)=O`: 7.39% (inactive) and 4.01%.
As for `Cc1cc(C)cc(NC(=O)NC2CCCCCCC2)c1`, the fluorescence inhibition was 95.8%.
On to `O=C(CN1CCN(Cc2ccc(Cl)cc2)CC1)NN=Cc1cccs1`, for which the fluorescence inhibition is 6.55% (inactive) and the growth inhibition amounted to -3.12%.
As for `O=C(NN=Cc1c[nH]c2ccccc12)c1cc2ccccc2o1`, the fluorescence inhibition is 0.899% (inactive) and the growth inhibition amounted to 8.76%.
The matching figures for `CC=CC=CC(=O)Nc1cccc(C2=NOC3(C2)CC(C(N)=O)N(C(=O)c2ccccc2C(=O)c2ccccc2)C3)c1` (stereo unspecified): -0.767% (inactive) and 8.5%.
The matching figures for `CCOC(=O)C1C2COc3ccc(OC)cc3C2N2C(=O)c3cc(OC)ccc3NC(=O)[C@@]12C` (stereo partly specified): -0.571% (inactive) and -0.925%.
The matching figures for `CC(C)(C)NS(=O)(=O)c1ccc(NC(=O)NC2CCCCC2)cc1`: 3.29% (inactive) and 2.76%.
Consider `COCc1c(Br)c(C)nc(OCC(=O)NN=Cc2ccc(C)o2)c1C#N`, for which the fluorescence inhibition was 18.1% (inactive) and the growth inhibition turned out to be 8.53%.
Consider `CC(=NNC(=O)c1cc(-c2ccc(Cl)s2)[nH]n1)c1ccco1`, for which the fluorescence inhibition was 0.382% (inactive) and the growth inhibition is 4.98%.
On to `Cc1cccc(C(=O)NN=C2SCC(=O)N2Cc2ccccc2)c1`, for which the fluorescence inhibition was -0.985% (inactive) and the growth inhibition is -2.16%.
